Assay results published in ChEMBL document CHEMBL1961873, “Compounds: GSK PKIS; Assays: Nanosyn kinase panel” (2012).

How the values were obtained:
[1] = target: T1, Mitogen-activated protein kinase 12 (Homo sapiens) (UniProt P53778); settings: at 1 µM;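 note: values are averaged p38gamma kinase inhibition readings, compounds tested at 1 µM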
T1 sequence (whole entry): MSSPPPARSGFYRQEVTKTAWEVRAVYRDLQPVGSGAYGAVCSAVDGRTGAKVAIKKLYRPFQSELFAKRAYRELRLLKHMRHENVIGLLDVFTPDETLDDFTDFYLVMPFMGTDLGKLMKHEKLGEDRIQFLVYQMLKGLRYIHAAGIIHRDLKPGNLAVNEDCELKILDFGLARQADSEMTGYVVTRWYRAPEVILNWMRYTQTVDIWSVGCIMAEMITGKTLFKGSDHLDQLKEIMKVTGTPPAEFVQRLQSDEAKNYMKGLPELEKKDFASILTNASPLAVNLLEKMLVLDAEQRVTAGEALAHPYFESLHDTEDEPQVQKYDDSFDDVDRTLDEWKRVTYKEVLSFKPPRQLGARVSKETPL

[2] = target: SRSF protein kinase 1 (Homo sapiens) (UniProt Q96SB4); settings: at 0.1 µM
[3] = target: SRSF protein kinase 1 (Homo sapiens) (UniProt Q96SB4); settings: at 1 µM
[4] = target: Phosphatidylinositol 4,5-bisphosphate 3-kinase catalytic subunit alpha isoform (Homo sapiens) (UniProt P42336); settings: at 0.1 µM
[5] = target: Phosphatidylinositol 4,5-bisphosphate 3-kinase catalytic subunit alpha isoform (Homo sapiens) (UniProt P42336); settings: at 1 µM
[6] = target: T2, Phosphatidylinositol 4,5-bisphosphate 3-kinase catalytic subunit delta isoform (Homo sapiens) (UniProt O00329); settings: at 0.1 µM
T2 sequence (whole entry): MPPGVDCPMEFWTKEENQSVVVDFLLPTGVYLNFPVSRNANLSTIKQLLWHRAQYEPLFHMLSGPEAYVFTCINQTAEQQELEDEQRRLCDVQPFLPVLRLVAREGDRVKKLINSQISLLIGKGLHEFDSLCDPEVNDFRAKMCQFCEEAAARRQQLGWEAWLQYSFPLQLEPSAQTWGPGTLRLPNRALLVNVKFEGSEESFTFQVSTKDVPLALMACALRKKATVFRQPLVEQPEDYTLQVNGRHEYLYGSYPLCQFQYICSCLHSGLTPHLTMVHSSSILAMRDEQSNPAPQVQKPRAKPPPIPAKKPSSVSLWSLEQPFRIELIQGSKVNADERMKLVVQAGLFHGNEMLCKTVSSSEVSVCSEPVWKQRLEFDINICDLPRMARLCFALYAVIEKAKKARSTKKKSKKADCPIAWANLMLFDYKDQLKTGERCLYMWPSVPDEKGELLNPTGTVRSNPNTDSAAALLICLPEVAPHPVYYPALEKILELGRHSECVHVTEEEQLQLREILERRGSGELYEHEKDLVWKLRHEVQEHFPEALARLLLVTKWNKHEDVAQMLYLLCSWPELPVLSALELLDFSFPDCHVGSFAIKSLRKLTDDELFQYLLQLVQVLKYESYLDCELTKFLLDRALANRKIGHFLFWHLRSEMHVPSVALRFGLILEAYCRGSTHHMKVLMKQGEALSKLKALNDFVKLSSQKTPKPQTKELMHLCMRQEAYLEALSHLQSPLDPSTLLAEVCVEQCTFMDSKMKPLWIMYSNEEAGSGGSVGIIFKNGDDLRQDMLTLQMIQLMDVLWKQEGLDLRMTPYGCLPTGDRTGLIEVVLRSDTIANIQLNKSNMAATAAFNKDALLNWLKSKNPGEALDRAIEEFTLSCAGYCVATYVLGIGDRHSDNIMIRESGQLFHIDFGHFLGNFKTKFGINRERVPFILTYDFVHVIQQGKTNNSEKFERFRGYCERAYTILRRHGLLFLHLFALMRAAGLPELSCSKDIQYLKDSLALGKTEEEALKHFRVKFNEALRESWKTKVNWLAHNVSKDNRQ

[7] = target: T2, Phosphatidylinositol 4,5-bisphosphate 3-kinase catalytic subunit delta isoform (Homo sapiens); settings: at 1 µM
[8] = target: Phosphatidylinositol 4-kinase beta (Homo sapiens) (UniProt Q9UBF8); settings: at 0.1 µM
[9] = target: Phosphatidylinositol 4-kinase beta (Homo sapiens) (UniProt Q9UBF8); settings: at 1 µM
[10] = target: Sphingosine kinase 1 (Homo sapiens) (UniProt Q9NYA1); settings: at 0.1 µM
[11] = target: Sphingosine kinase 1 (Homo sapiens) (UniProt Q9NYA1); settings: at 1 µM
[12] = target: T3, Sphingosine kinase 2 (Homo sapiens) (UniProt Q9NRA0); settings: at 0.1 µM
T3 sequence (whole entry): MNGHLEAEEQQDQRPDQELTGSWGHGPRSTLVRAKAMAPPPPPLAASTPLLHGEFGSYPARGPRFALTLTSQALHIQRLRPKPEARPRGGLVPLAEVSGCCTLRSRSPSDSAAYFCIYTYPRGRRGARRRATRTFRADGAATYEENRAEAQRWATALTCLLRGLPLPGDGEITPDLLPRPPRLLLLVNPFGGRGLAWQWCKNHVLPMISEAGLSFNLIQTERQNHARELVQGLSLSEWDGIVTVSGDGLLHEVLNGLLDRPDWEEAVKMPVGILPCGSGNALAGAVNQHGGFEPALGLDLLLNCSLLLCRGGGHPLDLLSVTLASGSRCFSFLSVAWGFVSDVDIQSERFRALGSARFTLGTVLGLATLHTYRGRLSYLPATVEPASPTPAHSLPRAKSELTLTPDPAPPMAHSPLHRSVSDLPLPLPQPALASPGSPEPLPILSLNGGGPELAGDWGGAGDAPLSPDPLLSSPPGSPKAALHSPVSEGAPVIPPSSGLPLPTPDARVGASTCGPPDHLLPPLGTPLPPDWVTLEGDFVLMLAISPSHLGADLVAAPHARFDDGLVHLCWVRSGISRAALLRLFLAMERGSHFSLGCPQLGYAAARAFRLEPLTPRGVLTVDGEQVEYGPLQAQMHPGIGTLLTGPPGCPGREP

[13] = target: T3, Sphingosine kinase 2 (Homo sapiens); settings: at 1 µM
[14] = target: Casein kinase II subunit alpha (Homo sapiens) (UniProt P68400); settings: at 0.1 µM
[15] = target: Casein kinase II subunit alpha (Homo sapiens) (UniProt P68400); settings: at 1 µM
[16] = target: T4, Inhibitor of nuclear factor kappa-B kinase subunit alpha (Homo sapiens) (UniProt O15111); settings: at 0.1 µM
T4 sequence (whole entry): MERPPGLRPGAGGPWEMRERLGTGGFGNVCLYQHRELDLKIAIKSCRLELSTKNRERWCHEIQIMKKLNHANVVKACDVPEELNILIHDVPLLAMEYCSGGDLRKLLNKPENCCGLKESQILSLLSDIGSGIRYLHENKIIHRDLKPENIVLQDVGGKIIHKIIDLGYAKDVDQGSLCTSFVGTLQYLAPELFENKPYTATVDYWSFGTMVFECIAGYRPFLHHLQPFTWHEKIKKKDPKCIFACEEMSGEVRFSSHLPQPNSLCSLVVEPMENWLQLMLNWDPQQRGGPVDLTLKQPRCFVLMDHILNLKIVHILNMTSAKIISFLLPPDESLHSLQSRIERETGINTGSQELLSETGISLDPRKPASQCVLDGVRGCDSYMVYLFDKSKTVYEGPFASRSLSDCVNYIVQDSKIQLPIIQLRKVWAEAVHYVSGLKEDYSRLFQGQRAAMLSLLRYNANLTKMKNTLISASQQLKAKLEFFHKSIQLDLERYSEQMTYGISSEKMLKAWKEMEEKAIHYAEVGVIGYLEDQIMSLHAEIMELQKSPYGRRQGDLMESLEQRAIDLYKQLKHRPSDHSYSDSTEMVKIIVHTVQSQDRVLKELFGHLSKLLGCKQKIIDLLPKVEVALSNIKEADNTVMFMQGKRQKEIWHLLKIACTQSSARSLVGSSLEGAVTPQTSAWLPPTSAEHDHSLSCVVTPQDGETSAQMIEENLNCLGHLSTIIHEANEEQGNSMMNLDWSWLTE

[17] = target: T4, Inhibitor of nuclear factor kappa-B kinase subunit alpha (Homo sapiens); settings: at 1 µM
[18] = target: T5, Inhibitor of nuclear factor kappa-B kinase subunit beta (Homo sapiens) (UniProt O14920); settings: at 0.1 µM
T5 sequence (whole entry): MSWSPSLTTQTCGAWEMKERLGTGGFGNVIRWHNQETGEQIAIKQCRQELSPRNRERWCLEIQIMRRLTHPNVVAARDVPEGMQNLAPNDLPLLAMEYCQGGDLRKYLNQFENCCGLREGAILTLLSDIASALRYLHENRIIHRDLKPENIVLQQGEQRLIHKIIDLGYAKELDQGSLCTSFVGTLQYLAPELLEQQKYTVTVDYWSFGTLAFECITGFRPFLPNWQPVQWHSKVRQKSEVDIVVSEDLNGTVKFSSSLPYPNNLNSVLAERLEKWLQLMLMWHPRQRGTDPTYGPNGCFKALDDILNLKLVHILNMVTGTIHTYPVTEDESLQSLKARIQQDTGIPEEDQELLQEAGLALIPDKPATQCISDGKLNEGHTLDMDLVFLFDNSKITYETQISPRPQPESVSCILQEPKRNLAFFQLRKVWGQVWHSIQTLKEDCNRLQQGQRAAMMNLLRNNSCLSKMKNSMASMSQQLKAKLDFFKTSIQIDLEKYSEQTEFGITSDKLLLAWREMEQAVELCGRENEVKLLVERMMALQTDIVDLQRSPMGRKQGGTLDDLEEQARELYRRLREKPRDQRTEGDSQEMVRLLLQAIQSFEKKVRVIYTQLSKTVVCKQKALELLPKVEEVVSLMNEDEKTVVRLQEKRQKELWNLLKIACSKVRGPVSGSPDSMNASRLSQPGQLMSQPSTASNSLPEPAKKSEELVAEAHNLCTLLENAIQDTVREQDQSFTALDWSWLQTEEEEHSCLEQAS

[19] = target: T5, Inhibitor of nuclear factor kappa-B kinase subunit beta (Homo sapiens); settings: at 1 µM
[20] = target: T6, Inhibitor of nuclear factor kappa-B kinase subunit epsilon (Homo sapiens) (UniProt Q14164); settings: at 0.1 µM;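 note: mean inhibition of IKKε reported, from the GSK PKIS dataset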
T6 sequence (whole entry): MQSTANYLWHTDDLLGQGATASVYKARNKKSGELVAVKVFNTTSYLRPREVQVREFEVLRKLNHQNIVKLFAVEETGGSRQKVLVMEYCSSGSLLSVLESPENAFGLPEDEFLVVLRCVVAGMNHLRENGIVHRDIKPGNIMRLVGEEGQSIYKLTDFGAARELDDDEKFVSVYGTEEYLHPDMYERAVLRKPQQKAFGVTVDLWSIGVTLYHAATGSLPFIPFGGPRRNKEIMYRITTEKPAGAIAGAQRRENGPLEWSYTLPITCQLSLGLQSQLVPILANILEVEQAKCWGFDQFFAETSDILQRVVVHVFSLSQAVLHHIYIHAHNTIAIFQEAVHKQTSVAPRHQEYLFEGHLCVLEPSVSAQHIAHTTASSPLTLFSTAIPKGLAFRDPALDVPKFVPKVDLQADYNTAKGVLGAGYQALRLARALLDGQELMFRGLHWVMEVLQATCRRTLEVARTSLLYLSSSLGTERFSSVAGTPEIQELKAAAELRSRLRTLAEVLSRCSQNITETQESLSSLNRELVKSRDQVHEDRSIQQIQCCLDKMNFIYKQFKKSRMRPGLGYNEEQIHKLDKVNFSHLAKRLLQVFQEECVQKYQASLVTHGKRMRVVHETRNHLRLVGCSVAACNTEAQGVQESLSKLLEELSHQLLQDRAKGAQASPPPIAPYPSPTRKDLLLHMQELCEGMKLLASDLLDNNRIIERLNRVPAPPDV

Phosphatidylinositol 4-kinase beta (Homo sapiens), sequence (Q9UBF8 2-816 limits assumed): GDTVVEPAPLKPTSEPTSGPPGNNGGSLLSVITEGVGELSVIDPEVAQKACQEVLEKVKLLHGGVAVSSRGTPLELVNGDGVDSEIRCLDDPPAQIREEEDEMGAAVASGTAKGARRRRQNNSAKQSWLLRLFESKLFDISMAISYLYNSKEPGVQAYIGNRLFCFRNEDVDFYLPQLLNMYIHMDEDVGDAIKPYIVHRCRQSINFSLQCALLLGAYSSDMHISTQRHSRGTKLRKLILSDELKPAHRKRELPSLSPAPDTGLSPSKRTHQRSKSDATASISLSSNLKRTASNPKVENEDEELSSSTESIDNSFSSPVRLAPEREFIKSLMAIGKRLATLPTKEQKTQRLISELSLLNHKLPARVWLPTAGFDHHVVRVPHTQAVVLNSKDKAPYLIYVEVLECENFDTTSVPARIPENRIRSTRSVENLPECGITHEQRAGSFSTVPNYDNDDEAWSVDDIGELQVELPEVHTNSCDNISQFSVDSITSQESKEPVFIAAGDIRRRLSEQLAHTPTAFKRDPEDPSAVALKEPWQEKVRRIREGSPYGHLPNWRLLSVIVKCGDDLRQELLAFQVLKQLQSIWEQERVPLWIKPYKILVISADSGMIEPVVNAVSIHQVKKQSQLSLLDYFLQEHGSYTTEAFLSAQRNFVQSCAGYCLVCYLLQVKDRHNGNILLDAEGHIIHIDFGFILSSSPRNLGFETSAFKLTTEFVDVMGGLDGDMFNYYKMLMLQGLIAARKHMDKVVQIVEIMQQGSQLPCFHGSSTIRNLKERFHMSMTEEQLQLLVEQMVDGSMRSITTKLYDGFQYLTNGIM
Phosphatidylinositol 4,5-bisphosphate 3-kinase catalytic subunit alpha isoform (Homo sapiens), sequence (P42336 whole entry, canonical isoform): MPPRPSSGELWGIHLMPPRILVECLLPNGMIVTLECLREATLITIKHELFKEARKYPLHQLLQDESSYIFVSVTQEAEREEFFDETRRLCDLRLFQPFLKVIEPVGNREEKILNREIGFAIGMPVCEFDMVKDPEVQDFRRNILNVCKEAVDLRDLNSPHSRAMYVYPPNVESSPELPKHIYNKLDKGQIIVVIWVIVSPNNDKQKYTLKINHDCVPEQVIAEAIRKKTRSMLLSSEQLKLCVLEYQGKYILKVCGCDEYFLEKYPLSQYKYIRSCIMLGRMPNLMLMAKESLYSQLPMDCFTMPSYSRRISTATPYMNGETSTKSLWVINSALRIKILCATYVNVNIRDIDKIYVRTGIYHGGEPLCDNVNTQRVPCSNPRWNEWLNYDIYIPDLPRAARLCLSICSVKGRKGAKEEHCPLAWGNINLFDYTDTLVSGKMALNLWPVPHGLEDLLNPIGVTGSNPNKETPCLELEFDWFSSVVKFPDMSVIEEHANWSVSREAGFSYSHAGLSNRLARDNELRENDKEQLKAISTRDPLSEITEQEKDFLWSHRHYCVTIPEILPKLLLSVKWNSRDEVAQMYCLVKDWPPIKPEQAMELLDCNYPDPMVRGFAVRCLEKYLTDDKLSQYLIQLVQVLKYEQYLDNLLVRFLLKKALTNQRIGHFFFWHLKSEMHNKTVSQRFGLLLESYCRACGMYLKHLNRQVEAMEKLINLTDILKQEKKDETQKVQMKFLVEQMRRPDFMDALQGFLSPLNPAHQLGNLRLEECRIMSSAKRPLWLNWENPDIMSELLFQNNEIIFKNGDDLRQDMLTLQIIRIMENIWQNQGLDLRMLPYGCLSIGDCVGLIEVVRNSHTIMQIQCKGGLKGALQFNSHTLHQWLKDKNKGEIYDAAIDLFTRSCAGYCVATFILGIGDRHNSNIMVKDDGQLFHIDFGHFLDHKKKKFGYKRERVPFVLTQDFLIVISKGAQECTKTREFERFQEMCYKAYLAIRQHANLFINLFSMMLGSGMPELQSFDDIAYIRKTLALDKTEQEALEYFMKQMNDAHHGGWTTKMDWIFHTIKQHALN
Casein kinase II subunit alpha (Homo sapiens), sequence (P68400 whole entry, looked up): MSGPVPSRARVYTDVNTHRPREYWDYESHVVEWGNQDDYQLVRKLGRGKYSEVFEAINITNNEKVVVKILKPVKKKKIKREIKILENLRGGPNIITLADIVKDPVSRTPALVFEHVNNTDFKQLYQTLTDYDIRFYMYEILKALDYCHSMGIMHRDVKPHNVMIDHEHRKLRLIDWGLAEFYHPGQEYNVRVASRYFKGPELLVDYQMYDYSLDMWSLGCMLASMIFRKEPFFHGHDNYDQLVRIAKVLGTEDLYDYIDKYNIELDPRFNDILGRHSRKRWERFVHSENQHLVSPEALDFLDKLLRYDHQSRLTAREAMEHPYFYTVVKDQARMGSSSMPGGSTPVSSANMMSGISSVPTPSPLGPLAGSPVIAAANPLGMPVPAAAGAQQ
Sphingosine kinase 1 (Homo sapiens), sequence (Q9NYA1 whole entry): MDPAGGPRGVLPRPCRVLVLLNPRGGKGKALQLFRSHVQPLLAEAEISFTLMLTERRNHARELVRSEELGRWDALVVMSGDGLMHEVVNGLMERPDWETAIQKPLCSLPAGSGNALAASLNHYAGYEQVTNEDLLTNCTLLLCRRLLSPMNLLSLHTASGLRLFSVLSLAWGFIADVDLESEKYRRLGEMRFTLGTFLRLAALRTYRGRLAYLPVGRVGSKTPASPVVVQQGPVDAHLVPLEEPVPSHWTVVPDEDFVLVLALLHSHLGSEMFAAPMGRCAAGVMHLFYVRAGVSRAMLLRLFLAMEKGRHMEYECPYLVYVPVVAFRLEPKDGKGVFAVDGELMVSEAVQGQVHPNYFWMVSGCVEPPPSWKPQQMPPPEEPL
SRSF protein kinase 1 (Homo sapiens), sequence (Q96SB4 whole entry, canonical isoform): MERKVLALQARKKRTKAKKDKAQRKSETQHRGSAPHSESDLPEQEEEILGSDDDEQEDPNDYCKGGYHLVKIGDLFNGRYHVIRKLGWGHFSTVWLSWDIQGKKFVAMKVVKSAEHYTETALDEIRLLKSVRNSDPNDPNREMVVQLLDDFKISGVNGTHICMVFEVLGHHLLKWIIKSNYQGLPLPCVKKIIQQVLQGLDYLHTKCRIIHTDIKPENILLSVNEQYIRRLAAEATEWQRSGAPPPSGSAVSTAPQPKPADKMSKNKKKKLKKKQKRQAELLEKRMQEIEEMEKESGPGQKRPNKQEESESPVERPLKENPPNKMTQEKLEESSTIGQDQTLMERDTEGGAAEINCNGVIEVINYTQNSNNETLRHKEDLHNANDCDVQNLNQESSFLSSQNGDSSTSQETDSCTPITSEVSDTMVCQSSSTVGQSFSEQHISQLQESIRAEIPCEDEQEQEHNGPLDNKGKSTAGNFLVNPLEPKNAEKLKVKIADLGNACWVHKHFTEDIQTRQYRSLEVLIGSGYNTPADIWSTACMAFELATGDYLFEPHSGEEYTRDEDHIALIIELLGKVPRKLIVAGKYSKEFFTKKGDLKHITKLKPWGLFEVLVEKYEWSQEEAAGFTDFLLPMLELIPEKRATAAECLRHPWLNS

Structure (SMILES) | inhibition [1] | inhibition [2] | inhibition [3] | inhibition [4] | inhibition [5] | inhibition [6] | inhibition [7] | inhibition [8] | inhibition [9] | inhibition [10] | inhibition [11] | inhibition [12] | inhibition [13] | inhibition [14] | inhibition [15] | inhibition [16] | inhibition [17] | inhibition [18] | inhibition [19] | inhibition [20]
[O-][S+]1CCN(Cc2ccc(-c3ccc4ncnc(Nc5ccc(OCc6cccc(F)c6)c(Cl)c5)c4c3)o2)CC1 | 4.04% | -1.9% | -2.12% | 5.72% | 6.58% | 2.17% | 6.89% | 0.59% | -7.5% | -0.15% | 1.32% | 4.71% | 0.73% | 12.8% | 4.15% | 8.15% | 9.46% | 9.09% | 7.58% | 11.3%
CN1CCC(n2cnc(-c3ccc(F)cc3)c2-c2ccnc(N)n2)CC1 | 2.49% | -1.72% | -1.48% | 1.81% | 5.12% | 4.38% | 27.1% | 1.13% | 3.14% | -2.21% | -3.49% | 0% | -1.67% | 8.38% | 42.7% | 1.97% | 6.98% | 4.41% | 4.02% | 3.07%
CNC(=O)c1cc(-c2ccc(F)cc2)cc(-c2ccc(S(=O)(=O)N3CCCC3)cc2)c1N | 2.47% | -2.58% | -1.56% | 2.34% | 1.39% | 0.79% | 1.11% | -2.09% | 1.93% | -0.85% | -1.82% | -0.5% | -0.63% | 15.5% | 3.05% | 7.04% | 4.67% | 5.48% | 5.18% | 2.88%
O=C(Nc1n[nH]c2cc(-c3ccc(F)cc3)ccc12)C1CC1 | 2.53% | -1.78% | -2.19% | 5.93% | 9.6% | 7.39% | 10.8% | 3.38% | -2.55% | 2.17% | 0.32% | 0.15% | -0.37% | 2.04% | 0.79% | 4.81% | -0.71% | 4.46% | 2.08% | 4.25%
CCOc1ccc2c(-c3ccnc(Nc4cccc(C(F)(F)F)c4)n3)cnn2n1 | 0.81% | -3.06% | -3.22% | 2.25% | 3.21% | -0.36% | 0.32% | -2.42% | -0.91% | 0.68% | -1.13% | 2.38% | -1.13% | 5.72% | 7.82% | 11.5% | 6.76% | 4.08% | 3.66% | 8.35%
CC1=C(C(=O)Nc2cc(Cl)c3[nH]ncc3c2)C(c2ccc(C(F)(F)F)cc2)CC(=O)N1 (stereo not given) | 2.49% | -1.04% | -1.39% | 2.86% | 6.37% | 1.38% | 4.61% | 3.72% | 1.77% | 6.22% | -1.96% | 0.58% | 0.72% | 3.06% | 1.13% | 4.43% | 4.34% | 3.26% | 5.73% | 4.64%
